In PubChem BioAssay AID1159580 (chemical genetic matrix, 2015):
The whole screen tested about 5,500 compounds, of which about 2,000 (36%) were called active. Another 18% or so got no clear call; they are omitted. Rule as the data show it: active = normalized growth mostly below about 0.91 (no sharp cut-off); inconclusive = no clear call, values can overlap the other calls; inactive = mostly above about 0.92. Some of the results follow.

Assay: chemical genetic growth profiling, strain panel (AID 1159580);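 also: tested at 20 µM; growth read once vehicle control cultures reached saturation at 30 °C; 1 = growth at the plate median or of vehicle wells; lower values mean less growth of the strain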
Conditions: growth OD

Measured: normalized growth

CCCCCCCCCCCCCCCCCCOCC(O)CO (stereo not drawn)
inactive: S. cerevisiae deletion strains, locus YJR043C, strain POL32, stronger effect = lower value 1.01 | S. cerevisiae deletion strains, locus YJR066W, strain TOR1, stronger effect = lower value 0.965 | S. cerevisiae deletion strains, locus YKL009W, strain mrt4, stronger effect = lower value 1.04 | S. cerevisiae deletion strains, locus YKL068W, stronger effect = lower value 1.01 | S. cerevisiae deletion strains, locus YKL085W, strain MDH1 (second series), stronger effect = lower value 0.986 | S. cerevisiae deletion strains, locus YKL085W, strain MDH1, stronger effect = lower value 0.986 | S. cerevisiae deletion strains, locus YKL160W, strain elf1, stronger effect = lower value 1.01 | S. cerevisiae deletion strains, locus YKR001C, strain vps1, stronger effect = lower value 1.04 | S. cerevisiae deletion strains, locus YKR026C, strain gcn3, stronger effect = lower value 1 | S. cerevisiae deletion strains, locus YKR091W, strain srl3, stronger effect = lower value 0.995 | S. cerevisiae deletion strains, locus YLL001W, strain dnm1, stronger effect = lower value 0.997 | S. cerevisiae deletion strains, locus YLL026W, stronger effect = lower value 0.983 | S. cerevisiae deletion strains, locus YLL041C, strain sdh2, stronger effect = lower value 0.997 | S. cerevisiae deletion strains, locus YLR027C, strain aat2, stronger effect = lower value 0.998 | S. cerevisiae deletion strains, locus YLR039C, strain RIC1, stronger effect = lower value 1.04 | S. cerevisiae deletion strains, locus YLR058C, strain SHM2, stronger effect = lower value 0.999 | S. cerevisiae deletion strains, locus YLR102C, strain apc9, stronger effect = lower value 1.01 | S. cerevisiae deletion strains, locus YLR113W, strain HOG1, stronger effect = lower value 0.995 | S. cerevisiae deletion strains, locus YLR221C, strain rsa3, stronger effect = lower value 1 | S. cerevisiae deletion strains, locus YLR258W, strain gsy2, stronger effect = lower value 0.975 | S. cerevisiae deletion strains, locus YLR262C, strain YPT6 (second series), stronger effect = lower value 1 | S. cerevisiae deletion strains, locus YLR262C, strain YPT6, stronger effect = lower value 1.01 | S. cerevisiae deletion strains, locus YLR268W, strain sec22, stronger effect = lower value 1.05 | S. cerevisiae deletion strains, locus YLR320W, strain mms22, stronger effect = lower value 0.979 | S. cerevisiae deletion strains, locus YLR330W, strain CHS5, stronger effect = lower value 1.02 | S. cerevisiae deletion strains, locus YLR342W, strain FKS1 (second series), stronger effect = lower value 1.04 | S. cerevisiae deletion strains, locus YLR342W, strain FKS1, stronger effect = lower value 0.987 | S. cerevisiae deletion strains, locus YLR357W, strain rsc2, stronger effect = lower value 0.932 | S. cerevisiae deletion strains, locus YLR370C, strain arc18, stronger effect = lower value 0.998 | S. cerevisiae deletion strains, locus YLR371W, strain rom2, stronger effect = lower value 1.02 | S. cerevisiae deletion strains, locus YLR384C, strain iki3, stronger effect = lower value 0.986 | S. cerevisiae deletion strains, locus YLR418C, strain cdc73, stronger effect = lower value 0.976 | S. cerevisiae deletion strains, locus YML016C, strain PPZ1, stronger effect = lower value 1.01 | S. cerevisiae deletion strains, locus YML032C, strain rad52, stronger effect = lower value 0.983 | S. cerevisiae deletion strains, locus YML120C, strain ndi1, stronger effect = lower value 1.01 | S. cerevisiae deletion strains, locus YML124C, strain tub3, stronger effect = lower value 1 | S. cerevisiae deletion strains, locus YMR058W, strain fet3, stronger effect = lower value 0.999 | S. cerevisiae deletion strains, locus YMR078C, strain ctf18, stronger effect = lower value 1 | S. cerevisiae deletion strains, locus YMR125W, strain sto1, stronger effect = lower value 0.955 | S. cerevisiae deletion strains, locus YMR129W, stronger effect = lower value 0.989 | S. cerevisiae deletion strains, locus YMR205C, strain PFK2, stronger effect = lower value 0.96 | S. cerevisiae deletion strains, locus YMR223W, strain ubp8, stronger effect = lower value 1.01 | S. cerevisiae deletion strains, locus YMR231W, strain pep5, stronger effect = lower value 0.993 | S. cerevisiae deletion strains, locus YMR263W, strain SAP30, stronger effect = lower value 1 | S. cerevisiae deletion strains, locus YMR307W, strain GAS1, stronger effect = lower value 1.01 | S. cerevisiae deletion strains, locus YNL067W, strain RPL9B, stronger effect = lower value 1.01 | S. cerevisiae deletion strains, locus YNL071W, strain lat1, stronger effect = lower value 1 | S. cerevisiae deletion strains, locus YNL128W, strain TEP1, stronger effect = lower value 1.02 | S. cerevisiae deletion strains, locus YNL183C, strain NPR1, stronger effect = lower value 0.974 | S. cerevisiae deletion strains, locus YNL209W, strain ssb2, stronger effect = lower value 0.999 | S. cerevisiae deletion strains, locus YNL233W, strain BNI4, stronger effect = lower value 1.01 | S. cerevisiae deletion strains, locus YNL248C, strain rpa49, stronger effect = lower value 1.01 | S. cerevisiae deletion strains, locus YNL250W, strain rad50, stronger effect = lower value 1 | S. cerevisiae deletion strains, locus YNL271C, strain bni1, stronger effect = lower value 1 | S. cerevisiae deletion strains, locus YNL298W, strain CLA4, stronger effect = lower value 1 | S. cerevisiae deletion strains, locus YNL307C, strain MCK1, stronger effect = lower value 1.01 | S. cerevisiae deletion strains, locus YNL322C, strain KRE1 (second series), stronger effect = lower value 0.998 | S. cerevisiae deletion strains, locus YNR049C, strain mso1, stronger effect = lower value 0.995 | S. cerevisiae deletion strains, locus YNR052C, strain pop2, stronger effect = lower value 0.999 | S. cerevisiae deletion strains, locus YOL012C, strain htz1 0.72 | S. cerevisiae deletion strains, locus YOL147C, strain pex11, stronger effect = lower value 1 | S. cerevisiae deletion strains, locus YOR001W, strain rrp6, stronger effect = lower value 0.996 | S. cerevisiae deletion strains, locus YOR061W, strain CKA2, stronger effect = lower value 1 | S. cerevisiae deletion strains, locus YOR069W, strain VPS5, stronger effect = lower value 1.01 | S. cerevisiae deletion strains, locus YOR070C, strain gyp1, stronger effect = lower value 0.997 | S. cerevisiae deletion strains, locus YOR080W, strain dia2, stronger effect = lower value 0.977 | S. cerevisiae deletion strains, locus YOR083W, strain WHI5, stronger effect = lower value 1.02 | S. cerevisiae deletion strains, locus YOR106W, strain vam3, stronger effect = lower value 1.01 | S. cerevisiae deletion strains, locus YOR136W, strain idh2, stronger effect = lower value 1.02 | S. cerevisiae deletion strains, locus YOR144C, strain elg1, stronger effect = lower value 1.01 | S. cerevisiae deletion strains, locus YOR184W, strain ser1, stronger effect = lower value 0.995 | S. cerevisiae deletion strains, locus YOR231W, strain MKK1, stronger effect = lower value 1 | S. cerevisiae deletion strains, locus YOR265W, strain rbl2, stronger effect = lower value 0.987 | S. cerevisiae deletion strains, locus YOR270C, strain vph1, stronger effect = lower value 1.03 | S. cerevisiae deletion strains, locus YOR290C, strain snf2, stronger effect = lower value 0.973 | S. cerevisiae deletion strains, locus YOR316C, strain cot1, stronger effect = lower value 0.997 | S. cerevisiae deletion strains, locus YPL051W, strain arl3, stronger effect = lower value 1.01 | S. cerevisiae deletion strains, locus YPL078C, strain atp4, stronger effect = lower value 1.01 | S. cerevisiae deletion strains, locus YPL106C, strain sse1, stronger effect = lower value 0.953 | S. cerevisiae deletion strains, locus YPL240C, strain hsp82, stronger effect = lower value 0.985 | S. cerevisiae deletion strains, locus YPL241C, strain CIN2, stronger effect = lower value 0.998 | S. cerevisiae deletion strains, locus YPL256C, strain CLN2, stronger effect = lower value 0.983 | S. cerevisiae deletion strains, locus YPR119W, strain clb2, stronger effect = lower value 1 | S. cerevisiae deletion strains, locus YPR141C, strain kar3, stronger effect = lower value 1 | S. cerevisiae deletion strains, locus YPR163C, strain tif3, stronger effect = lower value 1.02 | S. cerevisiae deletion strains, locus YPR167C, strain met16, stronger effect = lower value 1.02 | S. cerevisiae deletion strains, strain wtn01, stronger effect = lower value 1.04 | S. cerevisiae strains, strain wild type, stronger effect = lower value 0.995
